The record followed here is PubChem BioAssay (Tox21).

Several values for one entry are separate records, joined by “and”; a condition that tells them apart may be missing. Equal values may be shown once. Values without a mark were called inactive. Records with an inconclusive call do not appear. Activity calls are given as the source filed them. Unless noted, calls follow the shape of the dose curve; as a rule, active = well fitted curve in the direction sought with a large enough effect in the repeat runs; inconclusive = weak or mixed curves; inactive = no such curve, though single readings can be large; an effect the other way counts as inactive or inconclusive.

A short description of assay [1]: A CellTox Green Cytotoxicity Assay to monitor cytotoxicity in HepG2 cells - 0 hour (AID 1224882). Also: nearly all actives have a fitted effect of over 35% in size. A digest of the protocol:
(§1)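 Cells and non-lytic dye reagent are dispensed together (600 HepG2 cells/well) and incubated 5 h before DMSO compound transfer. Kinetic fluorescence is then recorded in the same wells during 40 h at 37 C.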

The nature of assay [2]: qHTS RealTime-Glo MT Cell Viability Assay in HepG2 cells - 16 hour (AID 1224885). Also: nearly all actives have a fitted effect of over 50% in size. Also: potency is read from the fitted curve at half-maximal effect. The procedure, abridged: (§2)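 Cells + NanoLuc/prosubstrate dispensed (600 cells/well) → 5 h at 37 C/5% CO2 → compounds in DMSO transferred → 40 h incubation at 37 C, luminescence read at 0, 8, 16, 24, 32, 40 h.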
Assay [3] can be described thus: qHTS RealTime-Glo MT Cell Viability Assay in HEK293 cells - 24 hour (AID 1224886). Also: nearly all actives have a fitted effect of over 50% in size. Also: potency is read from the fitted curve at half-maximal effect. As to activity change, negative = cytotoxicity: top concentration of the series differs between compounds. The procedure, abridged: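 Tox21 10K qHTS, HEK293, 600 cells/well, RealTime-Glo reagent co-dispensed with cells; 5 h preincubation, compound by pintool, 37 C, luminescence at 0–40 h.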
Assay [4] in a line: qHTS RealTime-Glo MT Cell Viability Assay in HEK293 cells - 8 hour (AID 1224887). Also: nearly all actives have a fitted effect of over 50% in size. Also: potency is read from the fitted curve at half-maximal effect. As to activity change, negative = cytotoxicity: top concentration of the series differs between compounds. The procedure, abridged:
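Real-time viability in HEK293: signal arises when living cells convert a prosubstrate for NanoLuc in the medium, so luminescence tracks viable cell number. Compound (23 nL, DMSO) added 5 h post-seeding; kinetic reads at 0–40 h, 37 C.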
On the technique in general: Quantitative high-throughput screening tests each substance at several concentrations.

Assay [5] in a line: A CellTox Green Cytotoxicity Assay to monitor cytotoxicity in HEK293 cells - 16 hour (AID 1224888). Also: nearly all actives have a fitted effect of over 35% in size. Also: potency is read from the fitted curve at half-maximal effect. A digest of the protocol:
(§3)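 Cells (HEK293, 600/well) and dye reagent are dispensed together. After 5 h at 37 C, 23 nL compound is pinned in. Plates stay at 37 C for 40 h with fluorescence read at 0h, 8h, 16h, 24h, 32h and 40h.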

Assay [6] is described as follows: qHTS RealTime-Glo MT Cell Viability Assay in HepG2 cells - 0 hour (AID 1224889). Also: nearly all actives have a fitted effect of over 50% in size. The procedure, abridged: as §2
Assay [7] in a line: A CellTox Green Cytotoxicity Assay to monitor cytotoxicity in HepG2 cells - 8 hour (AID 1224890). Also: nearly all actives have a fitted effect of over 45% in size. Also: potency is read from the fitted curve at half-maximal effect. The procedure, abridged: as §1
The nature of assay [8]: qHTS assay to identify small molecule antagonists of the estrogen receptor alpha (ER-alpha) signaling pathway using the BG1 cell line in the presence of 0.1 nM 17-beta-estradiol - cell viability counter screen (AID 1259241). Also: nearly all actives have a fitted effect of over 40% in size. The procedure, abridged: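 VM7Luc4E2 cells (endogenous full-length ER-alpha, 4xERE-luciferase), cultured 5 days in charcoal-stripped serum, exposed to compounds with 0.1 nM 17beta-estradiol (final) for 22 hr at 37C. Viability read in same wells as live-cell protease fluorescence after 30 min.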

Assay [9] can be described thus: qHTS assay to identify small molecule antagonists of the androgen receptor (AR) signaling pathway using the MDA cell line in the presence of 0.5 nM R1881 - cell viability counter screen (AID 1259242). Also: nearly all actives have a fitted effect of over 45% in size. Also: potency is read from the fitted curve at half-maximal effect. A digest of the protocol:
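Steps: plate MDA-kb2 cells, rest 5 hr at 37C without CO2; pin in compounds in DMSO; add R1881 to 0.5 nM final; incubate 16 hr; add CellTiter-Fluor, 30 min; read fluorescence.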

In assay [10] the target is Estrogen receptor (Homo sapiens) (UniProt P03372). The experiment in a line: qHTS assay to identify small molecule antagonists of the estrogen receptor alpha (ER-alpha) signaling pathway using the BG1 cell line in the presence of 0.1 nM 17-beta-estradiol (AID 1259244). Also: nearly all actives have a fitted effect of over 50% in size. Also: potency is read from the fitted curve at half-maximal effect. A digest of the protocol:
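Antagonist mode: compounds in DMSO are pinned onto VM7Luc4E2 reporter cells, 0.1 nM final 17beta-estradiol is added, and after 22 h at 37C luciferase luminescence is measured with ONE-Glo.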

Assay [11] is described as follows: qHTS assay to identify small molecule HDAC inhibitors (AID 1259364).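 Also: wild-type HCT-116 cells with endogenous class I/II HDAC activity; top concentration of the series differs between compounds; nearly all actives have a fitted effect of over 45% in size.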 The procedure, abridged: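 Cells (HCT-116, wild type) are seeded at 1,500 per well, incubated overnight, treated with compound in DMSO for 2 hr, then developed with HDAC-Glo I/II reagent for 30 min at room temperature.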
The nature of assay [12]: qHTS assay to identify small molecule HDAC inhibitors - cell viability counter screen (AID 1259365). The procedure, abridged:
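Wild-type HCT-116 cells, 1,500/well, cultured overnight, then compound-treated 2 h at 37 C. Viability measured as ATP luminescence with CellTiter-Glo after 30 min at room temperature.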

Assay [13] can be described thus: qHTS assay to identify small molecule agonists of the sonic hedgehog signaling (Shh) pathway - cell viability counter screen (AID 1259366). Also: nearly all actives have a fitted effect of over 50% in size. Also: potency is read from the fitted curve at half-maximal effect. A digest of the protocol:
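NIH/3T3-derived Gli1-Luc reporter cells, 2,000 per well, received compound after 4 h and were treated about 23 h at 37C. Viability measured in the same wells by CellTiter-Fluor fluorescence after 1 h.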

A short description of assay [14]: qHTS assay to identify small molecule antagonists of the sonic hedgehog signaling (Shh) pathway - cell viability counter screen (AID 1259367). Also: nearly all actives have a fitted effect of over 55% in size. Also: potency is read from the fitted curve at half-maximal effect. A digest of the protocol:
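Fluorescence read-out (CellTiter-Fluor, 1 hr at 37C) taken after 23 hr compound treatment of 3T3 Gli1-Luc cells stimulated with conditioned medium. Cells were seeded at 2,000 per well and pre-incubated 4 hr.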

Assay [15] is described as follows: qHTS assay to identify small molecule agonists of the sonic hedgehog signaling (Shh) pathway (AID 1259368; calls by dose curve;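 also: NIH/3T3-derived 3T3Gli1-Luc cells carrying a stable Gli1-driven firefly luciferase reporter; series mostly up to about 92 µM; nearly all actives have a fitted effect of over 15% in size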). A digest of the protocol:
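Cells of a mouse NIH/3T3 clone stably expressing luciferase under the Gli1 transcriptional response element are exposed to test chemicals for 24 hr at 37 C. Pathway activation is detected as a rise in luminescence.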

Assay [16] in a line: qHTS assay to identify small molecule antagonists of the sonic hedgehog signaling (Shh) pathway (AID 1259369; calls by dose curve; also: nearly all actives have a fitted effect of over 45% in size; also: potency is read from the fitted curve at half-maximal effect). A digest of the protocol: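 Cells are plated and held 4hr at 37 C, compounds (DMSO) are pinned in, conditioned medium is added to stimulate the pathway, and after 24hr luciferase reagent is added for 30min before luminescence is read.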
The nature of assay [17]: A CellTox Green Cytotoxicity Assay to monitor cytotoxicity in HEK293 cells - 8 hour (AID 1224884). Also: nearly all actives have a fitted effect of over 35% in size. A digest of the protocol:
as §3

In assay [18] the target is Androgen receptor (Homo sapiens) (UniProt P10275). The experiment in a line: qHTS assay to identify small molecule antagonists of the androgen receptor (AR) signaling pathway using the MDA cell line in the presence of 0.5 nM R1881 (AID 1259243). Also: nearly all actives have a fitted effect of over 50% in size. Also: potency is read from the fitted curve at half-maximal effect. The procedure, abridged:
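Stably transfected MDA-kb2 cells express luciferase from an MMTV promoter bearing both AR and GR response elements. Compounds plus 0.5 nM R1881 (final) were incubated 16 hr at 37C without CO2, then luminescence measured.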

Assay [19] can be described thus: qHTS assay to identify small molecule phospholipidosis (PLD) inducers (AID 1259344; active = well fitted curve in the direction sought with a large enough effect; an effect the other way counts as inactive or inconclusive). A digest of the protocol: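 Read-out is LipidTOX Red fluorescence (ex 595/em 615) imaged in HepG2 cells after 24 h compound exposure at 37 C, with Hoechst nuclear counterstain (ex 352/em 461) allowing per-cell normalisation.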
% is scaled to controls: 0 for no effect and ±100 for the full control effect.

Androgen receptor (Homo sapiens), sequence (P10275 whole entry, looked up): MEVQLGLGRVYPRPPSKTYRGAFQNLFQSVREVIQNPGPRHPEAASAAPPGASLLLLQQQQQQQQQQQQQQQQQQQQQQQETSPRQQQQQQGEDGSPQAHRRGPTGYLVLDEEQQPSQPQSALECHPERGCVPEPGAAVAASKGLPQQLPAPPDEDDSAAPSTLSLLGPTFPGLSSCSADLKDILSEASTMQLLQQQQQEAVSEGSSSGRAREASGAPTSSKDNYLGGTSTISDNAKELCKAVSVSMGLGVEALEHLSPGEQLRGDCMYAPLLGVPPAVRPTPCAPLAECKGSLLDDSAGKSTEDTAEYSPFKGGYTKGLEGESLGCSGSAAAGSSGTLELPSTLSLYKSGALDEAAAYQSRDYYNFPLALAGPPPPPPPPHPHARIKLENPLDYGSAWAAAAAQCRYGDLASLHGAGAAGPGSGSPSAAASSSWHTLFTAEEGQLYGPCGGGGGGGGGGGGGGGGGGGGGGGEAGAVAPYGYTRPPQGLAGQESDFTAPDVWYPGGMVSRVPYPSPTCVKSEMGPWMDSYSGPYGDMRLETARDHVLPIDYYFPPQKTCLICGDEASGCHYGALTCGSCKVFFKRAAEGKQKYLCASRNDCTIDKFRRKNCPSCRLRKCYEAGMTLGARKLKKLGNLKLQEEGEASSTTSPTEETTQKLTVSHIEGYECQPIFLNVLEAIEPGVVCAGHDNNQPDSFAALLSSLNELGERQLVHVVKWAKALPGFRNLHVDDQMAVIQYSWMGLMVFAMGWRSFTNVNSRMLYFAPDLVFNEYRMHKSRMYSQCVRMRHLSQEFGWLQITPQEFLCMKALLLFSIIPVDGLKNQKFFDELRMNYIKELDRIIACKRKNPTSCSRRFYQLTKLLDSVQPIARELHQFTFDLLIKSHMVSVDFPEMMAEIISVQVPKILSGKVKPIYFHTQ
Estrogen receptor (Homo sapiens), sequence (P03372 whole entry, looked up): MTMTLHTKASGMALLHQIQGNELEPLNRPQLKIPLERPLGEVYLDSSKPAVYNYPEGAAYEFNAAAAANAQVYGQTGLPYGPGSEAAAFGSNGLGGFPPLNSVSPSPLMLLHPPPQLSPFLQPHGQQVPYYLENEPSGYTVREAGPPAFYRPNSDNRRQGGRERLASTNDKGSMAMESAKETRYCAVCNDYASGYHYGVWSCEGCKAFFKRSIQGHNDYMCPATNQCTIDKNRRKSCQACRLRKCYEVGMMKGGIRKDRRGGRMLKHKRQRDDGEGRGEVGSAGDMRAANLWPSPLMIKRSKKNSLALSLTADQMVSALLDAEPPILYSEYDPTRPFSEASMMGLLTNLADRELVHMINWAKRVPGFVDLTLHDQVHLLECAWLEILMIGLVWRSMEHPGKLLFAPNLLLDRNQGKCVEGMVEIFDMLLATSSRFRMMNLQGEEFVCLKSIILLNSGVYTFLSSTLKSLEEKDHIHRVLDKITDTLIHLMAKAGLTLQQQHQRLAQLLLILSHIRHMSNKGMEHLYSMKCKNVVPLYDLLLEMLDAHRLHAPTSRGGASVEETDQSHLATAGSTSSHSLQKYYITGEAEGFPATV

For `COc1cccc(O)c1`, the Potency entry in assay [1], in assay [2], in [3], in assay [4], in assay [5] and in [6] was “inactive” throughout. For the same compound, the Potency result in assay [7], in [8], in assay [9], in [10], in assay [11] and in [12] was “inactive” in each case. For the same compound, the Potency result in [13], in [14], in assay [15] and in assay [16] was “inactive” throughout.

Regarding `CC(C)(c1cc(Br)c(OCCO)c(Br)c1)c1cc(Br)c(OCCO)c(Br)c1`, the Potency result in assay [1], in [17], in assay [5], in assay [6], in [7] and in assay [8] was “inactive” in each case. For the same compound, the Potency result in assay [12], in assay [14] and in [15] was “inactive” each time. The figures for the Potency in [3] and in assay [18] were 12 µM (active) and 23.8 µM (active), respectively.

On to `CCCCCCOc1cc(C)c(O)c(C)c1C`, for which the Potency entry in assay [1], in assay [6], in assay [8], in assay [11] and in assay [15] was “inactive” throughout. The Potency in assay [3] was 15.7 µM (active); in [4] it was 14 µM (active); in assay [5] it was 44.2 µM (active); in assay [7], 35.1 µM (active); in assay [14] it was 61.9 µM (active).

Turning to `CCOC(=O)N1CCC(=C2c3ccc(Cl)cc3CCc3cccnc32)CC1`, the Potency entry in assay [1], in assay [17], in [5], in assay [6], in [7] and in [8] was “inactive” throughout. Besides, the Potency entry in assay [9], in assay [11], in assay [12], in [14] and in assay [15] was “inactive” throughout. Besides, the Potency in assay [3] was 21.9 µM (active) and 16.9 µM (active); in assay [4] it was 21.9 µM (active); in [10], 61.1 µM (active); in [13], 61.1 µM (active); in assay [16], 43.3 µM (active) and 13.3 µM (active).

On to `CC(C)OC(=O)c1cc(C(=O)OC(C)C)cc([N+](=O)[O-])c1`, for which the Potency result in assay [1], in assay [2], in assay [5], in assay [6], in assay [7] and in assay [9] was “inactive” in each case. For the same compound, the Potency result in [12], in [14] and in assay [15] was “inactive” throughout.

For the compound `COc1cc(C(C)C)c2c(c1)S(=O)(=O)N(COc1cc(=O)n3cccc(OCCN4CCCCC4)c3n1)C2=O`, the cytotoxicity in [1] was 2.15% [at 15.8 µM]. For the same compound, the cytotoxicity increase in assay [17] is -6.14% [at 15.8 µM]. Also, the activity change, negative = cytotoxic in assay [2] was -16.4% [at 15.8 µM]. Further, the activity change is 2.2% [at 15.8 µM, hits give high values] in assay [5] and 1.72% [at 18.9 µM, hits give high values] in [15]. Further, the activity change, negative = cytotoxicity in [6] was -4.58% [at 15.8 µM]; in assay [12], -0.608% [at 19 µM]. Also, the viability change, negative = cytotoxic in assay [9] was -2.69% [at 19 µM]. In addition, the activity, negative = inhibition in assay [18] is -16.6% [at 19 µM]. Moreover, the activity change, negative = inhibition in assay [10] is -10.3% [at 19 µM].

In the case of `CC(O)C#CC(C)O` (stereo not given), the Potency result in [1], in assay [17], in assay [4], in assay [5], in assay [6] and in assay [7] was “inactive” throughout. For the same compound, the Potency result in [8], in [9], in assay [10] and in assay [15] was “inactive” throughout. For the same compound, the values for the Potency in assay [14] and in assay [16] were 60.5 µM (active) and 24.1 µM (active), respectively.

As for `CC(C)C(=O)OCc1ccccc1`, the Potency entry in [1], in [2], in assay [6], in [8], in assay [9] and in assay [10] was “inactive” each time. Further, the Potency entry in [11], in assay [12], in assay [13], in assay [14], in assay [15] and in assay [16] was “inactive” each time.

For `COc1cc(C(=O)NS(=O)(=O)c2ccccc2C)ccc1Cc1cn(C)c2ccc(NC(=O)OC3CCCC3)cc12`, the Potency entry in assay [1], in assay [2], in assay [3], in assay [4], in assay [5] and in [6] was “inactive” in each case. Moreover, the Potency result in [9], in assay [10], in [19], in [11], in [13] and in assay [15] was “inactive” each time. Besides, the Potency entry in assay [16] is “inactive”.

As to `CCCC(CC)CCCCCCCN` (stereo not given), the Potency entry in assay [1], in assay [2], in [7], in [8], in assay [9] and in assay [10] was “inactive” each time. Further, the Potency result in assay [11], in assay [12], in [13], in [14] and in assay [15] was “inactive” in each case. For the same compound, the Potency in assay [3] is 56.3 µM (active).

For `CCCSS/C(CCO)=C(\C)N(C=O)Cc1cnc(C)nc1N`, the Potency result in assay [1], in assay [2], in [4], in assay [5], in assay [6] and in [7] was “inactive” throughout. The Potency result in [8], in assay [9], in assay [18], in assay [10], in [11] and in assay [14] was “inactive” throughout. In addition, the Potency entry in [15] and in assay [16] was “inactive” in each case.

Take `COCC(=O)O[C@]1(CCN(C)CCCc2nc3ccccc3[nH]2)CCc2cc(F)ccc2[C@@H]1C(C)C`: the Potency entry in assay [17], in [6], in [8], in assay [11], in [12] and in [15] was “inactive” throughout. Also, the Potency in [2] was 19 µM (active); in [3], 6.01 µM (active); in assay [4] it was 6.74 µM (active); in assay [5] it was 23.9 µM (active); in [7], 23.9 µM (active); in assay [9], 21.1 µM (active). Moreover, the Potency in assay [18] was 16.8 µM (active); in assay [13], 13.3 µM (active); in assay [16], 13.3 µM (active).
